# Screens as filed in PubChem.
# Vaccinia Venus: qHTS for Stage-Specific Inhibitors of Vaccinia Orthopoxvirus: Venus Reporter Primary qHTS; AID 720580, 2013; 330,000 compounds, 0.46% hits; Vaccinia virus Venus reporter expression, fluorescence; Potency, µM (doses to about 36.5 µM), inactives show at the top dose activity change, negative = inhibition, actives largely listed as inhibitors; calls by dose curve; tested in A549 cells; also: potency is read from the fitted curve at half-maximal effect; nearly all actives have a fitted effect of over 30% in size
# HCV inh: qHTS Assay for Inhibitors of Hepatitis C Virus (HCV); 340,000 compounds, 3.4% hits; Potency, µM (top dose mostly 41.8 µM), inactives show at the highest dose activity change, negative = inhibition, usual class: inhibitors; Huh7.5.1 HCVcc-Cre infection, luciferase reporter, 44 h; AID 651820, 2012; also: potency is read from the fitted curve at half-maximal effect
#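 Compounds are dispensed onto cells plated 4 h earlier at 1,000 per well, with HCVcc-Cre virus (about 0.5 moi) added next. Following 44 h of culture, luminescent signal is measured for 15 sec after 15 min with substrate at room temperature.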
# VACV mCherry inh: qHTS for Stage-Specific Inhibitors of Vaccinia Orthopoxvirus: mCherry Reporter Primary qHTS; Vaccinia virus mCherry reporter infection, fluorescence; Potency, µM (highest dose often 36.5 µM), for the others: at the top dose activity change, negative = inhibition, actives largely listed as inhibitors; 310,000 compounds, 0.63% hits; AID 720579, 2013; calls by dose curve; tested in A549 cells; also: potency is read from the fitted curve at half-maximal effect; nearly all actives have a fitted effect of over 35% in size
# FMDV antiviral: High Throughput Screening for Foot and Mouth Disease Virus Antivirals; FMDV antiviral cell-based qHTS; Potency, µM (top dose mostly 57.9 µM), without a hit: at the top dose activity change, negative = inhibition, most hits filed as inhibitors; 410,000 compounds, 1.2% hits; AID 1159524, 2015; calls by dose curve; tested in HEK293T cells; also: read-out not given here; potency is read from the fitted curve at half-maximal effect; nearly all actives have a fitted effect of over 45% in size
# HCMV inh: qHTS Assay for inhibitors of the human cytomegalovirus (HCMV). HFF cells, HCMV-luciferase reporter, 72 h; active compounds read low. activity change, negative = inhibition, % at 57.5 µM. 410,000 compounds, 4.5% hits; in the data active = activity change below about -60%; inconclusive = no clear call, values can overlap the other calls; inactive = above about -39%
#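 Steps: HFFs plated, 16 h 37C; compounds added; HCMV-luciferase added to MOI 1 PFU/cell; 72 h 37C; OneGlo reagent, 5 min room temperature; luminescence read, normalized to controls.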
# Sm TGR inh: qHTS Assay for the Inhibitors of Schistosoma Mansoni Peroxiredoxins; purified TGR, DTNB reduction, TNB absorbance 405 nm; AID 485364, 2010; Potency, µM (doses to about 114 µM), without a hit: at the top dose activity change, negative = inhibition, most hits filed as inhibitors; 360,000 compounds, 3% hits; also: potency is read from the fitted curve at half-maximal effect; nearly all actives have a fitted effect of over 60% in size
#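 First, TGR (20 nM dispensed) and NADPH were mixed with compound. Second, a 15 min room-temperature incubation followed. Third, further NADPH and then DTNB were added to start the reaction. Finally, TNB absorbance was monitored kinetically.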
# An asterisk follows results filed as active; i = inactive; u = inconclusive; x = not tested or not shown; + = active, no number; [ ] = dose if it differs, or a comment. Most compounds without a hit are left out; they make up all but 9.3% or so of the library. Unless noted, calls follow the shape of the dose curve; as a rule, active = well fitted curve in the direction sought with a large enough effect; inconclusive = small, poorly fitted or top-dose-only effect, or another doubt; inactive = no such curve, though single readings can be large; an effect the other way counts as inactive or inconclusive. % is scaled to controls: 0 for no effect and ±100 for the full control effect.
SMILES,Vaccinia Venus,HCV inh,VACV mCherry inh,FMDV antiviral,HCMV inh,Sm TGR inh
COc1ccc(CCNC(=O)c2cc3c(=O)n4ccccc4nc3n(CC3CCCO3)c2=N)cc1 (stereo not drawn),-8.5%,u,-10.5%,-23.2%,-28.9,x
CCOc1ncccc1C(=O)OC(C)C(=O)Nc1ccc(Cl)cn1 (stereo not drawn),x,-25.5%,x,-7.3%,12.2,-5.3%
COc1cccc(-c2cc(C(=O)NCC3CCCO3)c3cc(Br)cc(C)c3n2)c1 (stereo not drawn),x,u,x,-15.7%,-60.3*,-5.6%
CCN(CC)c1ccc(NC(=O)C2CCN(S(=O)(=O)c3c(C)noc3/C=C/c3ccccc3F)CC2)c(C)c1,-10.5%[7.34 µM],x,-13.6%[7.34 µM],2.4%,-4.5,-5.5%
COc1ccc(C2=NOC(COc3ccc4c(C)cc(=O)oc4c3)C2)c(OC)c1 (stereo not drawn),u,u,u,2.9%,-68.9*,-4.1%
COC(C(=O)N/N=C(\C)c1ccc(O)cc1)c1ccccc1 (stereo not drawn),x,-2.8%,x,3.1%,-34.1,1.6%
CC1CCN(c2ccc(-c3cccs3)nn2)CC1,-19.5%,0.3%,i,7.94µM*,-66.1*,u
CN(C)/C=N/c1nc2ccc3c(c2s1)CCCC3,-13.2%,-17.5%,-0.1%,x,62.4,u
O=C(/C=C/c1ccco1)Oc1cc(Br)cc(/C=N/NC(=O)c2ccccc2O)c1,u,u,2.82µM*,u,-100.7*,-6.2%
COc1ccc(C(=O)Nc2nc(-c3ccccn3)cs2)cc1S(=O)(=O)N1CCOCC1,x,11.2µM*,x,u,0.0,x
CCCCCCNC(=O)c1cc(S(=O)(=O)N2CCc3ccccc32)ccc1F,x,3.6%,x,-14.0%,-68.6*,8.6%
O=c1[nH]c2ccccc2n1C1CCN(C(CCc2ccccc2)c2nnnn2Cc2ccccc2)CC1 (stereo not drawn),11.2µM*,x,u,35.5µM*,-103.0*,x
OCCNCc1ccc(OCc2ccc(Cl)cc2Cl)cc1,-12.5%,u,-21.9%,12.3%,u,x
CCOC(=O)C1(C)CCCCN1C(=O)c1ccccc1OC (stereo not drawn),5.9%,x,32.4%,-15.6%,12.8,x
Cc1nonc1NC(=O)CSc1nnc(-c2ccoc2C)n1-c1cccc(Cl)c1,x,-12.9%,x,-7.9%,-22.5,-13.7%
Cc1ccc(C)c(N2CCN(C(=O)CCc3c(C)nn(-c4ccc(N5CCCC5)nn4)c3C)CC2)c1,-22.7%,x,-25.8%,u,-62.6*,-3.3%
O=S(=O)(c1ccc(Cl)c(F)c1)N1CCC(c2nc(-c3ccncc3)no2)CC1,x,22.5%,x,u,-33.8,1.3%
CC(=O)c1cccc(NC(=O)CC2S/C(=N/N=C/c3cccs3)NC2=O)c1 (stereo not drawn),x,10.1%,x,-24.9%,-26.7,x
CNc1cc(Cl)c2nonc2c1[N+](=O)[O-],u,u,-27.3%,12.6µM*,-98.9*,0.447µM*
CCC(c1nnnn1Cc1ccco1)N(CCc1ccccc1)Cc1cc2cc(C)ccc2[nH]c1=O (stereo not drawn),u,u,x,-25.2%,-28.4,u
CCOc1ccccc1-n1c(CN2CCN(C(=O)c3ccco3)CC2)nc2ccccc2c1=O,x,1.2%,x,-29.9%,-105.4*,25.1µM*
COc1cc2c(cc1OC)C(Cc1ccc(O)cc1)N(C)CC2 (stereo not drawn),-3.6%,-14.3%,-8.4%,-13.4%,-17.5,-6.0%
c1ccc(C2CC3CC(c4ccco4)N2O3)cc1 (stereo not drawn),x,6.7%,x,-2.0%,65.0,35.5µM*
CC1(C)CC(=O)c2c(S(C)(=O)=O)sc(Br)c2C1,x,12.0%,x,-25.5%,-60.4*,15.8µM*
Cc1cc(C)c2c(CC(=O)N3CCCC3)coc2c1,x,-10.3%,x,16.9%,-13.7,-4.0%
SMILES,Vaccinia Venus,HCV inh,VACV mCherry inh,FMDV antiviral,HCMV inh,Sm TGR inh
Cc1ccc(S(=O)(=O)N(C)C)cc1NC(=O)CCc1ccccc1,x,-1.4%,x,-10.2%,3.1,3.0%
O=C(O)c1ccc2c(c1Nc1ccccc1)C(=O)c1ccccc1C2=O,-5.2%,17.6%,-21.0%,-24.1%,45.1,0.0%
O=C(CF)NC(NC(=S)Nc1ccccc1O)C(Cl)(Cl)Cl (stereo not drawn),x,9.1%,x,13.9%,-65.5*,-13.1%
CNc1ccccc1C(=O)OC(C)C(=O)Nc1ccc(Cl)cn1 (stereo not drawn),10µM*,u,u,-7.4%,-98.2*,5.1%
CCc1ccc(NC(=S)NC2CCN(Cc3ccccc3)CC2)cc1,u,u,u,-25.1%,-77.4*,-15.0%
O=C(Nc1ccn(Cc2ccccc2F)n1)c1ccc(COc2ccccc2Cl)cc1,u,15.8µM*,u,u,-97.6*,3.9%
COc1ccc2[nH]c3c(c2c1)CCN1C(=O)C(CC(=O)NCCC2=CCCCC2)C[C@H](C(=O)N2CCCCC2)[C@@]31C (stereo partly drawn),u,u,10µM*,-9.0%,-22.5,x
COc1cccc(-c2nc3ccccc3s2)c1O,-18.3%,u,-20.6%,-36.3%,91.9,x
O=c1c(NCCc2ccccc2)c(-c2ccccc2)c1=O,-13.2%,-15.1%,i,-7.4%,-14.9,-6.4%
C/C=C\C=C/C(=O)Nc1cccc(C2=NOC3(C2)C[C@@H](C(N)=O)N(C(=O)C2(C)CC2)C3)c1 (stereo partly drawn),-7.6%,14.9%,i,4.9%,44.9,1.78µM*
COC(=O)C1=C(C)NC(=O)/C1=C\c1ccco1,-1.5%,-15.5%,-13.8%,13.8%,-15.7,25.1µM*
O=[N+]([O-])c1ccc(COc2ccccc2CN2CCCCC2)cc1,-7.8%,u,u,-15.5%,4.8,x
O=C(OCc1nnc(-c2ccccc2)o1)C1CC(=O)N(Cc2ccco2)C1 (stereo not drawn),x,6.4%,x,8.4%,u,14.1µM*
Cc1ccc2nc(-c3ccc(Br)cc3)cc(C(=O)NCC3CCCO3)c2c1 (stereo not drawn),-16.8%,x,i,7.1%,-100.5*,x
S=C(NCCSCc1ccc(Cl)cc1Cl)Nc1ccccc1,u,u,-29.6%,u,-62.0*,-4.7%
COc1ccc(CCNC(=O)c2cc3c(=O)n4ccccc4nc3n(CC3CCCO3)c2=N)cc1OC (stereo not drawn),6.4%,8.91µM*,-9.0%,-22.7%,17.3,22.9%
Cc1ccc(Cl)cc1N1CCN(C(=O)CCS(=O)(=O)c2ccc3c(c2)NC(=O)CO3)CC1,x,11.2µM*,x,-26.9%,u,2.4%
COc1ccc(CN(C)C(=O)CCN(c2ccccc2)S(=O)(=O)c2ccc(C)cc2)c(OC)c1,u,u,u,-12.6%,-21.9,8.5%
Cc1ccccc1Nc1c(-c2ccc(Cl)cc2)nc2c(C)cccn12,-19.6%,x,-23.8%,-10.7%,0.5,3.3%
COC(=O)c1ccc(C2NC(=O)CCC2[N+](=O)[O-])cc1 (stereo not drawn),0.4%,19.9%,-15.3%,-16.6%,21.7,1.0%
CNC(=O)c1cccc(-n2c(C)nc3cccnc32)c1C,8.3%,x,-5.5%,-3.0%,+,-0.7%
COc1cccc(OC)c1C(=O)Nc1cccc(-n2cnnn2)c1,x,-1.3%,x,-9.1%,53.8,-1.1%
